# Inconclusive results are not listed. Where a call stands in place of a potency, no number is given. Unmarked numbers belong to inactive results. Activity calls are given as the source filed them. Calls follow the shape of the dose curve; as a rule, active = well fitted curve in the direction sought with a large enough effect; inconclusive = small, poorly fitted or top-dose-only effect, or another doubt; inactive = no such curve, though single readings can be large; an effect the other way counts as inactive or inconclusive.
# Assays:
# [1] = target: Calcium and integrin-binding protein 1 (Homo sapiens) (UniProt Q99828); assay: Primary qHTS for Identification of Calcium Integrin Binding Protein 1 (CIB1) Competitor (AID 1508620);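 also: GST tagged CIB1 binding a fluorescein labelled alphaIIb integrin peptide tracer; top concentration of the series differs between compounds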
# How it was run: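 Fluorescence polarization competition: CIB1-GST (1 uM final) preincubated with compound 15 min at room temperature, then FITC-labeled alphaIIb peptide (100 nM final) added for another 15 min. Polarization read at Ex 480/Em 540.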
# [2] = Primary qHTS for inhibitors of nuclear receptor binding SET domain protein 2 (NSD2) in an isogenic RCH-ACV NSD2 p.E1099K mutant (9B) (AID 1645876); also: nearly all actives have a fitted effect of over 70% in size; also: potency is read from the fitted curve at half-maximal effect
# [3] = Primary qHTS for inhibitors of nuclear receptor binding SET domain protein 2 (NSD2) in an RCH-ACV wild type WT cells (2C) (AID 1645877); also: nearly all actives have a fitted effect of over 70% in size; also: potency is read from the fitted curve at half-maximal effect
# Chain of Calcium and integrin-binding protein 1 (Homo sapiens) (Q99828 whole entry, looked up): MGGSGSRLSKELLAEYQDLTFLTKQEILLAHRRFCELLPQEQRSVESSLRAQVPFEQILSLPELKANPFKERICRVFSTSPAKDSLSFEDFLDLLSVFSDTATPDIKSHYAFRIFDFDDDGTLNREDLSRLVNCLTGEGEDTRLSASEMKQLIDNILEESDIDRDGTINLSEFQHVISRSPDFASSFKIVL
Compound,Potency [1],Potency [2],Potency [3],"activity change, negative = viability loss [2]","activity change, negative = cell killing [3]"
NC(=O)NCCCC(NC(=O)Cc1ccccc1)C(=O)O (centres undefined),inactive,inactive,inactive,–,–
C=C1C[C@]23C[C@H]1CC[C@H]2[C@]1(C)CC[C@H](O)[C@@](C)(C(=O)O)[C@H]1[C@@H]3C(=O)O,inactive,inactive,inactive,–,–
C[C@@H]1O[C@@H](OC(=O)Cc2ccccc2)[C@H](O)[C@H](O)[C@H]1O,inactive,inactive,inactive,–,–
COc1cc(CCCO)ccc1O[C@@H]1O[C@H](CO)[C@@H](O)[C@H](O)[C@H]1O,inactive,inactive,inactive,–,–
COc1cc([C@@H](O[C@@H]2O[C@H](CO)[C@@H](O)[C@H](O)[C@H]2O)[C@@H]2CO[C@H](c3ccc(O)c(OC)c3)[C@H]2CO)ccc1O,inactive,inactive,inactive,–,–
Cc1nnc(-c2sc(NC(=O)[C@H](C(C)C)n3c(=O)[nH]c4ccccc4c3=O)nc2C)o1,inactive,inactive,inactive,–,–
CC(=O)/C=C/[C@H]1[C@](C)(O)[C@@H](O)[C@H](O)C2C(C)(C)CCC[C@@]21C (some centres undefined),inactive,inactive,inactive,–,–
COc1c2c(c(C)c3c1C(=O)OC3)OC1(C)CC(O)C34OC(O)(CCC3(C)C1C2)OC4(C)C (centres undefined),inactive,inactive,inactive,–,–
CC1C2=CC(=O)OC2(O)CC2C1C(O)CC1C(C)(CO)CCCC21C (centres undefined),inactive,inactive,inactive,–,–
CC(=O)c1ccc(O[C@@H]2O[C@H](CO[C@@H]3OC[C@@H](O)[C@H](O)[C@H]3O)[C@@H](O)[C@H](O)[C@H]2O)cc1,inactive,inactive,inactive,–,–
CC(=O)NC1CC(=O)C23C(=O)NC(Cc4c[nH]c5ccccc45)C2C(C)=C(C)C(O)C3/C=C/CC(C)/C=C(/C)C(O)C1O (centres undefined),inactive,inactive,inactive,–,–
C[C@]12CCC[C@](C)(C(=O)O)C1[C@@H](O)[C@@H](O)C13CC(CCC12)C(CO)(O[C@@H]1O[C@H](CO)[C@@H](O)[C@H](O)[C@H]1O)C3 (some centres undefined),inactive,inactive,inactive,–,–
OC[C@H]1O[C@@H](O[C@H]2[C@H](O)[C@@H](CO)O[C@@H](OCc3ccccc3)[C@@H]2O[C@@H]2OC[C@](O)(CO)[C@H]2O)[C@H](O)[C@@H](O)[C@@H]1O,inactive,inactive,inactive,–,–
O=c1[nH]ccc2nc(-c3ccc(CN4CCC(c5nc(-c6ccccn6)n[nH]5)CC4)cc3)c(-c3ccccc3)cc12,inactive,32.5 nM (active),81.7 nM (active),–,–
COC(=O)C1=CO[C@@H](O[C@@H]2O[C@H](CO)[C@@H](O)[C@H](O)[C@H]2O)[C@@H]2[C@@H](C)[C@@H](OC(=O)/C=C/c3ccccc3)[C@@H](O)[C@H]12,inactive,inactive,inactive,–,–
COc1ccc(C2(O)c3c(ccc4c3OC(C)(CCC=C(C)C)C=C4)NC(=O)C2OC)cc1 (centres undefined),inactive,inactive,inactive,–,–
CC1CCC2(C(=O)O)CCC3(C)C(=CCC4C5(C)C[C@@H](O)[C@@H](O)C(C)(CO)C5CCC43C)C2C1(C)O (some centres undefined),inactive,6320 nM (active),3170 nM (active),–,–
C[C@H](O)C(O)(C(=O)OCc1ccccc1NC(=O)CCC(N)C(=O)O)[C@H](C)O (some centres undefined),inactive,inactive,inactive,–,–
COc1cc(/C=C/C(=O)O)ccc1O[C@@H]1O[C@H](CO)[C@@H](O)[C@H](O)[C@H]1O[C@@H]1OC[C@](O)(CO)[C@H]1O,inactive,inactive,inactive,–,–
CC(C)=CC[C@H]1O[C@]2(O)C([C@H]3CCC4[C@@]5(C)CC[C@H](O[C@@H]6O[C@H](CO)[C@H](O)[C@H](O[C@@H]7O[C@H](CO)[C@@H](O)[C@H](O)[C@H]7O)[C@H]6O[C@@H]6O[C@@H](C)[C@H](O)[C@@H](O)[C@H]6O)C(C)(C)C5CC[C@@]4(C)[C@]3(C)[C@H]2O)[C@@]1(C)O (some centres undefined),inactive,–,–,-8.31% [at 9.23 µM],-7.27% [at 9.23 µM]
CC(C)C(O)(CO)CCO[C@@H]1O[C@H](CO[C@H]2OC[C@](O)(CO)[C@H]2O)[C@@H](O)[C@H](O)[C@H]1O (some centres undefined),inactive,inactive,inactive,–,–
COc1c(-c2ccc(O)cc2)cc(OC)c2c1oc1cc(O)c(OC3OC(CO)C(O)C3O)cc12 (centres undefined),inactive,inactive,inactive,–,–
CC(=O)c1ccc(O[C@@H]2OC[C@@H](O)[C@H](O)[C@H]2O[C@]2(CO)O[C@H](CO)[C@@H](O)[C@@H]2O)c(O)c1,inactive,inactive,inactive,–,–
